Compound activity (PubChem BioAssay)
FUS yeast rescue = FUS proteinopathy suppression in yeast. hit rate 0.24% among 390,000. S. cerevisiae FUS-expressing, growth rescue, OD600, 24 h. Potency, µM (highest dose often 76.6 µM), usual class: activators;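 further: plate controls were DMSO vehicle for no effect and reference control for full effect; nearly all actives have a fitted effect of over 55% in size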
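Yeast FUS proteinopathy model; galactose-induced FUS (2%), starting OD 0.005. Cpds in dilution series, 24hr, 30C, 99% humidity. Abs 600 nm growth. Pos ctrl CP55940 (top 92uM final); neg ctrl DMSO.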
TDP-43 yeast inh = rescues yeast growth from TDP-43 toxicity. TDP-43 expressing yeast growth rescue, BacTiter-Glo, 24 h. Potency, µM (highest dose often 46.1 µM), for the others: top-dose growth rescue (activation), actives largely listed as activators. hit rate 1.8% among 410,000. AID 652104; further: % of control where 0% means no effect; nearly all actives have a fitted effect of over 50% in size
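Cell-based yeast growth screen: TDP-43 expression induced in galactose, inoculum OD600=0.02 after raffinose pregrowth to mid-log. Read-out BacTiter-Glo luminescence at 24 hr, 30 deg C; inhibition of toxicity seen as signal increase.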
aSyn rescue = inhibitors of alpha-synuclein toxicity in yeast. Potency, µM (titrated, usually from 46.1 µM), inactives show at the highest dose growth rescue (activation), usual class: activators. hit rate 0.14% among 370,000. Yeast expressing alpha-synuclein, growth rescue, BacTiter-Glo, 24 h; further: % of control where 0% means no effect; nearly all actives have a fitted effect of over 65% in size
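Readout is rescue of growth in alpha-synuclein-expressing yeast, so inhibitors of toxicity appear as activators. Growth after 24 hr at 30 deg C in galactose medium is quantified by luminescence.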
Mito fusion yeast = blocks mitochondrial division or promotes mitochondrial fusion; hit rate 0.23% among 320,000; S. cerevisiae fusion-defective mutant growth rescue, CellTiterGlo 48 h; Potency, µM (series often up to 46.1 µM), for inactives: at the highest dose growth rescue (activation), usual class: activators; AID 485298; further: % of control where 0% means no effect; nearly all actives have a fitted effect of over 45% in size
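Compounds are tested for their ability to restore growth of mitochondrial fusion-defective yeast strains at non-permissive 37C in YPEG medium over 48 hours. Viability is quantified by luciferase luminescence.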
Abeta rescue = restores growth of yeast expressing A-beta42 peptide; yeast expressing A-beta42, growth rescue, OD600, 48 h; response scale: 0% DMSO, 100% iron-clioquinol control; Potency, µM (titrated, usually from 46.1 µM), hits mostly activators; hit rate 0.063% among 410,000; AID 1347071; further: nearly all actives have a fitted effect of over 55% in size
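Yeast A-beta toxicity model in growth medium with pinned compounds, 48 h at 30 C; growth read as absorbance at 600 nm. Normalized to FeCl3/clioquinol equimolar mix (positive) and DMSO (negative).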
Numbers without * were called inactive; i = inactive; ? = inconclusive; / = no result shown; [ ] = remark or other dose. Most compounds without a hit are left out; they make up all but 2.2% or so of the library. The call rests on the fitted dose curve; in most records, active means well fitted curve in the direction sought with a large enough effect; inconclusive means small, poorly fitted or top-dose-only effect, or another doubt; inactive means no such curve, though single readings can be large; an effect the other way counts as inactive or inconclusive. Potency means the concentration at half of the fitted maximal effect.

SMILES | FUS yeast rescue | TDP-43 yeast inh | aSyn rescue | Mito fusion yeast | Abeta rescue
Cc1cc(C)nc(OC(C(=O)O)C(OCC(C)C)(c2ccccc2)c2ccccc2)n1 (stereo not given) | i | 5% | -2% | 1% | i
CC(=O)c1sc(Nc2ccc3c(c2)OCO3)nc1C | i | 13µM* | 30% | / | i
COc1ccc(C(C)C)cc1S(=O)(=O)NCCc1c(C)[nH]c2c(Cl)cccc12 | i | 6.3µM* | / | / | i
O=C(CSc1ccc(Br)cc1)Nc1ccc(N2CCOCC2)cc1 | i | 8% | 3% | 3% | i
N#Cc1ccc(NC(=S)/N=C(\N)c2ccccc2)cc1 | i | 11µM* | -21% | / | ?
Cc1cccc(-c2nc(SCC(=O)Nc3ccc4c(c3)OCCO4)c(-c3ccccc3)[nH]2)c1 | ? | 35µM* | / | / | i
CCC(OC(C)=O)c1cc2c(cc1[N+](=O)[O-])OCCO2 (stereo not given) | i | 6% | -2% | 9% | i
Cn1cnnc1SCC(=O)NC1CCCC1 | i | 0% | 0% | 2% | i
O=C(c1c(F)cccc1F)N1CCC(Oc2cccnc2)CC1 | i | / | / | / | /
COc1ccc(C(=O)c2sc(Nc3ccccc3F)nc2N)cc1 | i | 20µM* | 13% | 4% | i
Cc1nc2c(ccc3nc(NC(=O)c4ccc5c(c4)OCCO5)sc32)s1 | i | 0% | -2% | -4% | i
C=CCOc1ccc2c(OC)c3ccoc3nc2c1OC | i | 11µM* | -3% | 12% | i
CCN(CC)C(=O)CC[C@@H]1CC[C@]2(CCCN(C(=O)c3ccno3)C2)O1 | i | / | / | / | /
COc1ccc(/C=C/c2c(-c3ccc(OC)cc3)sc3ccc(N4CCOCC4)cc23)cc1 | i | 5% | 1% | 3% | i
CCOc1ccc(C(=O)CCC(=O)O)cc1 | i | -16% | 4% | -2% | i
Cc1ccc(OCc2nc(-c3ccccn3)n[nH]2)cc1 | i | 13µM* | ? | -3% | ?
O=C(NN=Cc1cc(Cl)ccc1[N+](=O)[O-])c1ccco1 | / | 12% | 1% | / | i
O=S(=O)(c1ccc(Cl)c(Cl)c1)c1snnc1-c1ccccc1 | i | 13µM* | -19% | -5% | i
CCN(CC(=O)Nc1ccc2c(c1)OCCO2)C(=O)/C=C/c1ccccc1 | i | 20% | 7% | -9% | i
Cc1ccsc1C(=O)N1CCC1(C)C(=O)Nc1cccc(C#N)c1 (stereo not given) | i | 0% | 1% | / | i
C/C=C(/C)C(=O)Nc1cccc(C2=NOC3(C2)C[C@H](C(N)=O)N(C(=O)c2ccc(Cl)cc2)C3)c1 (stereo not given in full) | i | 1% | 6% | 14µM* | i
Cc1ccc(-c2cc(C(=O)NCCCN3CCOCC3)c3ccccc3n2)cc1C | i | 2% | -6% | 6.3µM* | i
O=C(Nc1cccc(Br)c1)c1ccccc1-c1ccccc1 | i | 16µM* | 0% | 16µM* | ?
Cc1nn(C)c(C(=O)Nc2ccc(S(=O)(=O)NC34CC5CC(CC(C5)C3)C4)cc2)c1Br | i | 4% | 22µM* | -1% | ?
COc1ccc(C(=O)c2oc3ccc(OC)cc3c2N)cc1 | i | 11µM* | 1% | ? | i
SMILES | FUS yeast rescue | TDP-43 yeast inh | aSyn rescue | Mito fusion yeast | Abeta rescue
COc1ccc(S(=O)(=O)NCCc2sc(-c3cccc(F)c3)nc2C)cc1 | i | 25µM* | / | / | i
CC(C)n1nc(C(=O)NC2CCCCCC2)c2ccccc2c1=O | i | 22µM* | 0% | ? | i
CC(C)NC(=O)C1(N2C(=O)c3ccccc3C2=O)CCCC1 | i | 11µM* | -7% | / | i
COc1ccc(-n2nc([N+](=O)[O-])c(=NCCCN3CCCC3=O)n2O)cc1 | i | -4% | -3% | 9% | i
CC1C/C(=C/c2cccn2C)C(=O)/C(=C/c2cccn2C)C1 (stereo not given) | i | 13µM* | 5% | ? | i
CCOC(=O)C1=C(C)NC(C)=C(C(=O)OC)C1c1cccc([N+](=O)[O-])c1 (stereo not given) | i | 35µM* | 20% | -21% | i
N#CCC[C@@H]1CC[C@]2(CCCN(S(=O)(=O)c3ccccc3)C2)O1 | i | / | / | / | /
